Bioassay records as filed in PubChem.
CHX counter: Cycloheximide Counterscreen for Small Molecule Inhibitors of Shiga Toxin; cell reporter, cycloheximide protein synthesis inhibition counterscreen; max response, %; actives 12% (n = 300,000); AID 2314, 2010; in the data active = max response mostly above about 13%, no sharp cut-off; inactive = mostly below about 14%; note: read at 38.3 µM for the half of the compounds with a filed dose; 0% is about no effect
HCV inhibitor: qHTS Assay for Inhibitors of Hepatitis C Virus (HCV); Huh7.5.1 HCVcc-Cre infection, luciferase reporter, 44 h; Potency, µM (doses to about 41.8 µM), without a hit: at the highest dose activity change, negative = inhibition, usual class: inhibitors; actives 3.4% (n = 340,000); AID 651820, 2012; note: potency is the fitted concentration of half-maximal effect; % is set by controls: 0 for no effect and ±100 for the full control effect
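Compounds are dispensed onto cells plated 4 h earlier at 1,000 per well, with HCVcc-Cre virus (about 0.5 moi) added next. Following 44 h of culture, luminescent signal is measured for 15 sec after 15 min with substrate at room temperature.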
Pf growth 96h: Primary qHTS for delayed death inhibitors of the malarial parasite plastid, 96 hour incubation. P. falciparum luciferase reporter growth, 96 h. actives 6.9% (n = 320,000). Potency, µM (series often up to 28.7 µM), inactives show top-dose activity change, negative = inhibition, hits mostly inhibitors; note: potency is the fitted concentration of half-maximal effect; % is set by controls: 0 for no effect and ±100 for the full control effect
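Delayed-death screen, second-generation endpoint: infected erythrocytes, 2% hematocrit, 0.05% parasitemia final; 96 hours at 37 C, 5% CO2; luciferase detection reagent; luminescence decrease equals reduced growth.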
Pf growth 48h: Primary qHTS for delayed death inhibitors of the malarial parasite plastid, 48 hour incubation; P. falciparum luciferase growth in erythrocytes, 48 h; Potency, µM (top dose mostly 28.7 µM), for inactives: at the highest dose activity change, negative = inhibition, most hits filed as inhibitors; actives 5.9% (n = 310,000); AID 504832, 2011; note: potency is the fitted concentration of half-maximal effect; % is set by controls: 0 for no effect and ±100 for the full control effect
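Cell-based growth assay: transgenic P. falciparum expressing firefly luciferase, cultured in red cells within RPMI 1640 containing 0.5% w/v Albumax, 24 mM bicarbonate and gentamycin. A drop in luciferase activity indicates inhibition.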
HCMV antiviral: qHTS Assay for inhibitors of the human cytomegalovirus (HCMV). HFF cells, HCMV-luciferase reporter, 72 h; active compounds read low. actives 4.5% (n = 410,000). activity change, negative = inhibition, % at 57.5 µM; in the data active = activity change below about -60%; inconclusive = no clear call, values can overlap the other calls; inactive = above about -39%; note: % is set by controls: 0 for no effect and ±100 for the full control effect
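Inhibition of viral replication was scored as loss of reporter luminescence in HFFs infected with HCMV-luciferase (MOI 1 PFU/cell) for 72 h; compounds tested at 2 doses, normalized to buffer and Salinomycin controls.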
Shiga toxin inh: A qHTS for Small Molecule Inhibitors of Shiga Toxin | Vero cells, Shiga toxin protein synthesis inhibition reporter | actives 9.2% (n = 290,000) | inhibition, % at 38.7 µM; in the data active = inhibition mostly above about 28%, no sharp cut-off; inactive = mostly below about 43%; note: 0% is about no effect
* marks the source's active call; other numbers are inactive results; u = inconclusive; x = not tested or not shown; [ ] = dose if it differs, or a comment. A selection: hits, their analogues and other compounds. The true share with any hit is near 21%. Unless noted, calls come from the whole dose curve; as a rule, active = well fitted inhibition curve with a large enough effect; inconclusive = small, poorly fitted or top-dose-only effect, or another doubt; inactive = no such curve, though single readings can be large or run the other way.

SMILES | CHX counter | HCV inhibitor | Pf growth 96h | Pf growth 48h | HCMV antiviral | Shiga toxin inh
CN(C)CCCN(C(=O)c1cccs1)c1nc2ccc(F)cc2s1 | x | x | x | x | 52 | x
Cc1[nH]c(=O)n(C(C)C)c(=O)c1Br | x | 19% | x | x | -4 | x
CC1(C)CC2CC(C)(CN2C(=O)c2cc(-c3ccccc3O)on2)C1 (stereo unspecified) | -5 | -4% | 20% | x | 8 | 16
CCCCNC(=O)c1nc2ccccc2nc1-c1cccc(Br)c1 | x | x | x | x | -2 | x
Cc1cnc(C(=O)Nc2ccc(C(=O)N3CCCCC3)cc2)cn1 | 6 | -10% | 155% | 8% | 7 | 12
CCc1ccccc1NC(=O)c1sc(-n2nc(C)c(Cc3ccc4c(c3)OCO4)c2C)nc1C | x | x | x | x | -12 | x
Cc1ccc(C)c(N2CCN(C(=O)CN3CCSc4ccccc43)CC2)c1 | x | x | x | x | 14 | x
CCC1CCCCN1C(=O)c1cc(-c2ccc(Cl)c(Cl)c2)on1 (stereo unspecified) | 39* | 11% | 78% | -10% | 75 | 94*
COc1ccc(-c2cc(C(=O)N3CCN(c4ccccn4)CC3)c3ccccc3n2)cc1 | 43* | u | x | 70% | 58 | 75*
O=C(CCS(=O)(=O)c1ccc(Br)cc1)N1CCN(c2ccc(F)cc2)CC1 | 6 | 1% | 61% | 16% | -65* | 17
CC(=O)c1cccc(Nc2cc(C)nc3c(C)cc(C)cc23)c1 | -3 | -20% | u | 9.3µM* | -37 | 1
Cn1nnc2c[n+](CC(=O)c3ccc(Cl)cc3)cc(Br)c21 | -2 | u | -2% | -4% | -96* | 18
Cc1cccc(-n2c(Cc3ccccc3)nnc2SCC(=O)N2CCOCC2)c1 | 1 | -3% | 4.1µM* | x | 1 | -9
O=C(CN1C(=O)/C(=C\c2ccc(F)cc2)Oc2ccccc21)N1CCN(c2ccccn2)CC1 | -3 | 2% | 7.4µM* | 10% | -3 | -12
O=C(COC(=O)c1ccc([N+](=O)[O-])cc1)Nc1ccc(Cl)cn1 | x | 11% | 12% | u | -20 | x
CCn1c2ccc(/C(C)=N\O)cc2c2cc(/C(C)=N\O)ccc21 | 2 | 10µM* | 5% | u | 5 | -5
FC(F)(F)c1ccc(CSc2ccccn2)cc1 | 19* | 8% | 12% | 19% | -30 | 53*
CCOc1ccc(N2C(=O)NC(=O)/C(=C\c3ccc(N4CCOCC4)cc3C)C2=O)cc1 | 5 | 23% | -24% | 30% | 15 | 6
Cc1cc(=O)[nH]c(NN=C2CCCCC2C)n1 (stereo unspecified) | x | 22% | x | x | -15 | x
CN(C)c1ccc(C(CNS(=O)(=O)c2ccc(Br)cc2)N2CCOCC2)cc1 (stereo unspecified) | x | x | x | x | -2 | x
O=C(NCC(c1ccco1)N1CCCCC1)c1ccc([N+](=O)[O-])s1 (stereo unspecified) | x | 0.56µM* | x | x | 9 | x
COc1cccc(NC(=O)CN(C)C(=O)C2CC(=O)N(CCc3ccc(OC)c(OC)c3)C2)c1 (stereo unspecified) | x | -19% | x | x | -13 | x
Cc1cccc(CCNC(=O)c2cc3c(=O)n(C)c4ccccc4c3n2C)c1 | x | x | x | x | -21 | x
O=C(CSc1ccc(-c2ccccc2)nn1)c1cccs1 | 28* | u | 21% | 35% | -15 | 55
Cc1ccc(Nc2c(-c3ccc(N4CCOCC4)cc3)nc3cnccn23)cc1 | 7.8* | -17% | u | u | 104 | 44
CCC[C@H]1[C@@H](N(C)C)CC[C@@]23CCCN2C(=O)CCC[C@@H]13 | x | x | x | x | 30 | x
COc1cccc(NC(=O)C2CCN(S(=O)(=O)c3ccc4c(c3)CC(C)N4C(C)=O)CC2)c1 (stereo unspecified) | -2 | u | u | u | u | 10
CN(CCOc1ccccc1)CC(=O)Nc1ccc(Cl)c(S(=O)(=O)N(C)C)c1 | 2 | -26% | 9.3µM* | -19% | -12 | -3
CNC(=O)c1c(NC(=O)c2ccc(S(=O)(=O)N3CC(C)OC(C)C3)cc2)sc2c1CCN(C(C)C)C2 (stereo unspecified) | -2 | u | -7% | u | 14 | -11
COc1ccc(C)cc1NC(=O)Nc1ccccc1OCc1cc(=O)n2ccccc2n1 | x | x | x | x | 37 | x
